IL1B secr inh: inflammasome signaling inhibition, IL-1 beta readout. hit rate 4.7% among 360,000. THP-1 LPS/ATP IL-1B secretion, AlphaLISA, 16 h; active compounds read low. activity change, % at 57.5 µM; in the data active means activity change below about -50%; inconclusive means mostly about -30% to -49%
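Secreted IL-1B measured by AlphaLISA bead assay after 16 h compound exposure of THP-1 cells; compounds (final up to 57.5 uM) added 1 h before LPS (250 ng/mL) and ATP (1.25 mM) stimulation; lower signal means less secretion.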
TDP1 cell CPT: DT40-hTDP1 cell growth loss with CPT. chicken DT40 Tdp1-/-;hTDP1 cells + 20 nM CPT, ATP luminescence, 48 h. Potency, µM (top dose mostly 46.2 µM), without a hit: at the top dose activity change, negative = growth inhibition, most hits filed as inhibitors. hit rate 12% among 420,000. AID 686979; further: potency means the concentration at half of the fitted maximal effect; nearly all actives have a fitted effect of over 55% in size
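Chicken DT40 Tdp1-/- cells stably complemented with human TDP1 were seeded at 400 cells/well in medium containing 20 nM camptothecin, exposed to pin-transferred compounds, and grown at 37 °C for at least 48 hr. Viability was read as ATP luminescence.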
ELG1 DNA repair: blocks ELG1-dependent DNA repair in HEK293T cells. HEK293T ELG1-luciferase reporter, luminescence, 16 h; DNA damage induced by 5-fluorouridine. Potency, µM (highest dose often 46.1 µM), for the others: at the top dose activity change, negative = inhibition, most hits filed as inhibitors. hit rate 2.3% among 330,000; further: potency means the concentration at half of the fitted maximal effect; nearly all actives have a fitted effect of over 55% in size
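Quantitative HTS, concentration-response format. 2,000 cells/well co-treated with 5-fluorouridine and compound, 16 hr in 5% CO2 at 37 °C; ONE-Glo luminescence read after 30 min.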
TDP1 cell noCPT: qHTS for Inhibitors of human tyrosyl-DNA phosphodiesterase 1 (TDP1): qHTS in cells in absence of CPT; hit rate 15% among 420,000; Potency, µM (doses to about 46.2 µM), for inactives: at the top dose activity change, negative = growth inhibition, usual class: inhibitors; DT40 Tdp1-/- hTDP1 cells, no CPT, ATP luminescence, 48 h; AID 686978, 2013; further: potency means the concentration at half of the fitted maximal effect; nearly all actives have a fitted effect of over 55% in size
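Cells were dispensed at 400 per well, compounds added by pin tool, plates incubated ≥48 hr at 37 °C, then CellTiter-Glo added for 30 min at room temperature before luminescence reading. Line: DT40 Tdp1-/- complemented with hTDP1; camptothecin omitted.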
RORgamma inh: inhibitors of mouse ROR gamma transcriptional activity; P51450; Drosophila S2 Gal4-RORgamma UAS-luciferase reporter, 20 h; Potency, µM (series often up to 53.6 µM), inactives show at the highest dose activity change, negative = inhibition, usual class: inhibitors; hit rate 5.4% among 310,000; AID 2551; further: potency means the concentration at half of the fitted maximal effect; nearly all actives have a fitted effect of over 60% in size
Target sequence (P51450 whole entry, looked up, the tested form may be a part): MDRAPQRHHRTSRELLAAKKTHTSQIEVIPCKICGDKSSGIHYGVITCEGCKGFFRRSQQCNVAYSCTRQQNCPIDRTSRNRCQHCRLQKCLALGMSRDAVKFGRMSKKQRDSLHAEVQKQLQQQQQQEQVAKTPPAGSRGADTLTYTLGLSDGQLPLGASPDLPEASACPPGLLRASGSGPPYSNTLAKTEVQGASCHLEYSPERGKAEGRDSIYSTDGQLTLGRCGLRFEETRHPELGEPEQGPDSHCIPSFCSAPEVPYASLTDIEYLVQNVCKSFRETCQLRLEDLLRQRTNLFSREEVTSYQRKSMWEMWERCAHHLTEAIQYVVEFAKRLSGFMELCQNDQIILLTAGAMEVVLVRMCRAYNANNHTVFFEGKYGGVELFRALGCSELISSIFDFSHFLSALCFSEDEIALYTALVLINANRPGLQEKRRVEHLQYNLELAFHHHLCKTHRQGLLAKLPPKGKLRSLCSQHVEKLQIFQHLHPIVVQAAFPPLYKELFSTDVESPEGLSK
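Luminescence from a UAS-regulated Photinus luciferase reporter in stably transfected Drosophila Schneider cells is measured; decreased signal marks ROR gamma inhibition. Fusion expression is induced by 700 uM copper sulfate for 20 hr.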
VP16 counter: inhibits Gal4-VP16 luciferase reporter, ROR gamma counter-screen. Drosophila S2 Gal4-VP16 UAS-luciferase, luminescence, 20 h. Potency, µM (titrated, usually from 53.6 µM), for the others: at the highest dose activity, negative = inhibition, hits mostly inhibitors. hit rate 3.5% among 310,000. AID 2546;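 further: Gal4-VP16 expression switched on by copper sulfate through the metallothionein promoter; potency means the concentration at half of the fitted maximal effect; nearly all actives have a fitted effect of over 50% in size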
The depositor's hits bear a star; ? = inconclusive; nt = no result shown; [ ] = dose if it differs, or a comment. Only some compounds are listed: those with a hit (about 21% of all), similar ones and a draw of the others. Unless noted, the call rests on the fitted dose curve; in most records, active means well fitted curve in the direction sought with a large enough effect; inconclusive means small, poorly fitted or top-dose-only effect, or another doubt; inactive means no such curve, though single readings can be large; an effect the other way counts as inactive or inconclusive. On the % scale 0 is the no-effect control and ±100 the full control effect.

SMILES	IL1B secr inh	TDP1 cell CPT	ELG1 DNA repair	TDP1 cell noCPT	RORgamma inh	VP16 counter
N#C/C(=C/c1cn(Cc2ccc(F)cc2)c2ccccc12)C(=O)Nc1cccc(Cl)c1	nt	?	nt	-28%	nt	nt
NS(=O)(=O)c1ccc(NC(=S)Nc2nn(Cc3ccc(Cl)cc3Cl)cc2Cl)cc1	-18	?	?	?	6.3µM*	6.3µM*
CC(=O)N1CCN(c2ncnc3sc(-c4ccccc4)cc23)CC1	-8	?	-4%	?	5%	-4%[10 µM]
Cc1ccc(Cl)cc1NC(=O)COC(=O)CC(C)(C)CC1=NS(=O)(=O)c2ccccc2N1	nt	18µM*	nt	26µM*	nt	nt
Cc1ccccc1C(=O)O[C@H]1[C@H](Cc2ccccc2)NS(=O)(=O)[C@H]2CC3C=C[C@]12O3	2	?	?	20µM*	nt	nt
CCCCN(C(=O)CCNC(=O)NC12CC3CC(CC(C3)C1)C2)c1c(N)n(CCC)c(=O)[nH]c1=O	12	1%	18%	-3%	nt	nt
CCNc1ncc2nc(-c3cc(F)cc(F)c3)c(=O)n(-c3ccc(OC)cc3)c2n1	nt	7%	nt	-8%	-15%	-11%
C[C@H]1C[C@H]2[C@@H]3CCC4=CC(=O)C=C[C@]4(C)[C@H]3C(=O)C[C@]2(C)[C@@]1(O)C(=O)CO	nt	-12%	nt	-25%	nt	nt
CC(C)c1cc(NC(=O)CCl)on1	-79*	13µM*	-4%	9.2µM*	?	?
COC(=O)CNC(c1ccccc1Cl)c1cc(Br)ccc1NS(=O)(=O)c1ccc(C)cc1 (stereo unspecified)	10	?	13%	16µM*	-39%	-14%
O=C(c1ccc2[nH]c3c(c2c1)CCCC3)N1CCN(c2ccc(F)cc2)CC1	-18	23µM*	-5%	?	?	2%
COc1ccc(Cl)cc1C1=NOC2(CCC2)C(=O)N1Cc1cccc(C#N)c1	-2	?	nt	?	nt	nt
CN1C(=O)/C(=C2\SC(=S)N(CCCCCC(=O)O)C2=O)c2ccccc21	0	?	-13%	-26%	20%	4%
COc1ccc(CNC(=O)C2Cc3c(-c4ccccc4Oc4ccccc4)ccnc3O2)cc1OC (stereo unspecified)	-29	18µM*	nt	21µM*	nt	nt
Cc1onc(C(=O)N2CCOCC2)c1[N+](=O)[O-]	-8	-5%	2%	1%	-16%	0%
CCOC(=O)c1c(C)oc2nc(C)nc(Nc3ccc(C)c(Cl)c3)c12	nt	-15%	nt	-12%	nt	nt
COC(=O)[C@]1(C)N[C@H](CN(C)C(=O)c2ccccc2)[C@@H]2C(=O)N(Cc3ccccc3)C(=O)[C@@H]21	25	4%	6%	-2%	nt	nt
CCOC(=O)c1c(C)oc2nc(C)nc(NCc3cccc(Cl)c3)c12	nt	?	nt	21µM*	nt	nt
O=c1[nH]c(SCc2nc3ccccc3c(=O)n2-c2ccccc2)nc2ccccc12	14	12µM*	?	?	16%	-7%
NC(Cc1ccc(F)cc1)c1csc(Nc2cc(NCc3ccco3)ncn2)n1 (stereo unspecified)	-55*	23µM*	nt	21µM*	nt	nt
S=C(Nc1ccc2nc(-c3ccccn3)c(-c3ccccn3)nc2c1)N1CCOCC1	0	25%	6%	0%	-27%	-6%
O=C(NCCCO)/C(=C/c1ccc(-c2cccc([N+](=O)[O-])c2)o1)NC(=O)c1ccccc1	-17	0%	4%	-25%	6%	-5%
CCN(CC)CC1C(=O)N(c2ccc(OC)cc2)C1c1ccccc1 (stereo unspecified)	3	-28%	6%	?	4%	9%
O=C(Nc1ccccc1C(=O)O)c1cccc(F)c1	0	-3%	nt	-6%	nt	nt
C/C(=N\N1C(=O)c2ccccc2NC1c1ccccc1)c1ccccc1O (stereo unspecified)	7	4.6µM*	?	7.3µM*	0.56µM*	2.8µM*
SMILES	IL1B secr inh	TDP1 cell CPT	ELG1 DNA repair	TDP1 cell noCPT	RORgamma inh	VP16 counter
CCN1CCN(CCNC(=O)c2ccc(/C=C3/Sc4ccccc4N(Cc4ccccc4C)C3=O)cc2)CC1	23	?	?	?	?	18µM*
O=C(N[C@@H]1c2ccccc2C2(CCN(C(=O)c3cc4ccccc4oc3=O)CC2)[C@H]1O)c1cccnc1	nt	-1%	nt	-6%	nt	nt
CCn1c(O)c(N=NC(=O)CNc2cccc(C)c2)c2ccccc21	46	12%	-26%	?	14%	-9%
COc1ccc(N2CC(NC(=O)C3CCCCC3)CC2=O)cc1OC (stereo unspecified)	nt	-17%	nt	11%	nt	nt
O=C1C2=C(Nc3ccccc3SC2c2c(F)cccc2Cl)c2ccccc21 (stereo unspecified)	nt	15µM*	nt	?	nt	nt
CCCC(CCC)C(=O)Nc1cccc(-c2cn3c(n2)SCC3)c1	-4	-20%	-1%	?	-9%	-7%
Cc1ccc(N/N=C/c2c(C)c(C#N)c(=O)n(C)c2O)cc1C	8	?	6%	?	4%	-12%
NC(=S)N/N=C/c1ccc(-c2ccc(Cl)c(Cl)c2)o1	21	23µM*	?	13µM*	2.5µM*	2µM*
COc1ccc2nc3sc(C(=O)N4CCN(C)CC4)cc3cc2c1	-4	-10%	19%	-17%	11%	4%
CC/C=C\C[C@H]1C(=O)CC[C@@H]1CC(=O)O	nt	0%	nt	0%	15%	0%
Cc1ccc(-n2ncc(C(=O)NCc3cccs3)c2C2CCN(C(=O)OC(C)(C)C)CC2)cc1	nt	23µM*	nt	?	nt	nt
CCOc1ccc(NC(=O)CN(C)C(=O)c2ccc(COc3ccccc3)cc2)cc1OCC	12	?	-15%	-18%	nt	nt
CC(C)c1ccc(NC(=O)C(=O)C2C(=O)Nc3ccccc32)cc1 (stereo unspecified)	21	21µM*	?	15µM*	-17%	1%
COc1ccc(C2=NN3C(C2)c2ccccc2OC3c2cccs2)cc1 (stereo unspecified)	-10	-17%	?	-20%	?	?
C[C@H]1COC(=O)[C@@H](Cc2ccc(F)cc2)C/C=C\C[C@H](CC(=O)N(CCO)Cc2ccccc2)C(=O)N1	24	21µM*	14%	23µM*	nt	nt
Cc1cccc(NC(=O)Nc2nnc([C@H]3C[C@H](O)[C@@H](CO)O3)s2)c1	-5	?	nt	-9%	nt	nt

Compound activity as filed in PubChem.
